The list is not random: actives were taken first. Their share in the collection is about 6.1%.
D1 potentiator – Potentiators of Human D1 Dopamine Receptor: qHTS. D(1A) dopamine receptor (Homo sapiens), P21728. HEK293 TREx D1 cells, calcium flux, dopamine EC20 potentiation. potentiation, % at 10 µM. 360,000 compounds, 0.036% hits. AID 504651, 2011; in the data active = potentiation above about 30%; note: 0% is about no effect
Target sequence (P21728 whole entry, looked up): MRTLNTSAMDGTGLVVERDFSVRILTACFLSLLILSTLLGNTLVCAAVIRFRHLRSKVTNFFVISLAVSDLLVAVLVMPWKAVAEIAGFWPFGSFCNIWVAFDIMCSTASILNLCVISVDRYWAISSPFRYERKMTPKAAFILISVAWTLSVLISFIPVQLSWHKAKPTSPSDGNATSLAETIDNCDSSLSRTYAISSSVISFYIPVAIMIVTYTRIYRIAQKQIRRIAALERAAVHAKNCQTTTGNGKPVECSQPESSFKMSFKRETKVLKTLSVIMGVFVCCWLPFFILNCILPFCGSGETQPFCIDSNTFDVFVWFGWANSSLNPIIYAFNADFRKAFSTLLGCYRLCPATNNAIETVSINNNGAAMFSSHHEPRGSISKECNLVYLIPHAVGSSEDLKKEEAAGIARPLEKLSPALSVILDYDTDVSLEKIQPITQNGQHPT
DRD3 antagonist – qHTS of D3 Dopamine Receptor Antagonist: qHTS. 360,000 compounds, 2.5% hits. D(3) dopamine receptor (Homo sapiens), P35462. max response, negative = inhibition, %. D3R cells, DiscoveRx beta-arrestin luminescence, antagonist mode; active compounds read low; in the data active = max response below about -50%; inconclusive = no clear call, values can overlap the other calls; note: % is set by controls: 0 for no effect and ±100 for the full control effect
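Cells plated overnight at 1500 cells/well, then exposed to library compounds with dopamine controls for 90 minutes at 37 degrees C. DiscoveRx reagent added for 30–60 minutes at room temperature; luminescence read, quantitative HTS format.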
D1 ag – Allosteric Agonists of the Human D1 Dopamine Receptor: qHTS; D(1A) dopamine receptor (Homo sapiens), P21728; HEK293 T-REx D1 cells, calcium flux, agonist mode; activation, % at 2 µM; 360,000 compounds, 1% hits; in the data active = activation above about 30%; note: 0% is about no effect
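Inducible HEK293 T-REx D1 cells, force-coupled to calcium signalling, were plated at 4000 cells/well with tetracycline and held overnight at 30 C. After no-wash calcium dye loading, compound-evoked calcium rise over 180 s flagged agonists.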
D1 antagonist – Antagonist of Human D 1 Dopamine Receptor: qHTS. D(1A) dopamine receptor (Homo sapiens), P21728. HEK293 TREx D1 cells, calcium flux, dopamine EC80; active compounds read low. activity change, negative = inhibition, % at 10 µM. 360,000 compounds, 3.2% hits. AID 504652, 2011; in the data active = activity change below about -30%; note: % is set by controls: 0 for no effect and ±100 for the full control effect
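Tetracycline-induced HEK293 Trex D1 cells, force-coupled to calcium, dye-loaded; compounds added and read 180 s, then EC80 dopamine added and calcium flux tracked kinetically another 180 s.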
DRD3 agonist – qHTS of D3 Dopamine Receptor Agonist: qHTS | D(3) dopamine receptor (Homo sapiens), P35462 | D3R DiscoveRx beta-arrestin cells, luminescence, 90 min | max activation, % | 410,000 compounds, 0.58% hits; in the data active = max activation above about 30%; note: 0% is about no effect
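Agonist mode: compounds and dopamine controls were applied to plated cells for 90 min at 37 degrees C after an overnight attachment at 1500 cells/well. Luminescent read-out followed 30 - 60 minutes at room temperature with DiscoveRx detection reagent.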
Starred values were filed as active, the others as inactive; ? = inconclusive; . = no result shown; ! = repeats disagree.

SMILES	D1 potentiator	DRD3 antagonist	D1 ag	D1 antagonist	DRD3 agonist
Cc1cc(C(=O)N/N=C/c2cc(Cl)cc([N+](=O)[O-])c2O)n[nH]1	1.1	-1.0	2.5	-3.5	1.1
Cc1ccc(S(=O)(=O)N(CC(O)CN2CCCCC2)c2ccccc2)cc1 (centres undefined)	-2.9	?	-0.5	-13.4	-7.4
COc1ccc(N2CCN(S(=O)(=O)c3c(C(=O)N4CCOCC4)c(C)n(C)c3C)CC2)cc1	-1.3	15.5	4.1	-35.3*	4.1
Cn1sccc1=O	2.5	-71.0*	1.2	5.4	-16.7
O=C1NC(c2ccccc2)=C(c2nc3ccccc3s2)C(c2ccc(F)cc2)N1 (centres undefined)	2.9	-56.3*	0.5	0.4	14.3
CCc1ccc(C2CC(=O)Nc3c2c(=O)n(C)c2ncnn32)cc1 (centres undefined)	-5.5	.	1.4	-39.4*	-12.1
Cn1c(C(=O)NN)cc2cc(Oc3ccccc3)ccc21	-5.0	87.2	5.2	-46.2*	1.5
COc1ccc(S(=O)(=O)N2CCN(C(=O)c3ccc(=O)[nH]n3)CC2)cc1OC	-3.2	-15.4	5.8	-1.2	1.2
COc1ccc(/C=C2\CCCc3c2nc2ccccc2c3C(=O)OCC(=O)c2c(N)n(C)c(=O)n(C)c2=O)cc1	-1.2	.	-0.7	-39.6*	.
COc1ccc2sc(N(Cc3cccnc3)C(=O)c3ccc4c(c3)OCCO4)nc2c1	-0.9	.	4.3	-4.0	1.2
COCc1c(C(=O)N2CCN(CCOc3ccccc3)CC2)oc2ccccc12	.	-6.9	5.4	-45.4*	87.8*
COc1ccc(NC(=O)C2Cc3c(-c4cccc(C(N)=O)c4)ccnc3O2)cc1OC (centres undefined)	.	0.0	.	.	39.2*
Cc1ccccc1CNC(=O)CN1CCSc2ccccc21	-2.1	.	0.6	-31.0*	2.0
O=C(NCCc1ccccc1)c1ccc(CSc2nc3ccncc3n2Cc2ccccc2F)cc1	-7.8	.	7.0	-3.7	-21.0
CN1C(=O)/C(=C/c2cccc(Cl)c2)Sc2ccc(C(=O)N3CCCC3)cc21	3.6	23.1	8.1	-35.9*	38.5*
Cc1ccc(NC(=S)N(CCCN2CCCC(C)C2)Cc2ccco2)cc1C (centres undefined)	-12.8	-91.9*	6.1	-2.7	-23.5
CC(=O)c1c(C)[nH]c(C2=NNC(=NC(C)(C)C)SC2)c1C	-8.2	-3.2	1.8	-32.5*	8.0
O=C(Nc1cccc([N+](=O)[O-])c1)C1CCN(C(=O)Cc2ccccc2)CC1	-2.5	?	6.8	-30.3*	-19.2
Nc1ccc(/C=C/c2ccc(N)cc2S(=O)(=O)O)c(S(=O)(=O)O)c1	.	.	.	.	7.2
Cc1ccn(CC(=O)N2CCCC(N3CCN(c4ccc(F)cc4)CC3)C2)n1 (centres undefined)	-1.1	-0.9	1.0	-20.4	0.6
O=C(c1ccc(Br)cc1)N(c1ccccn1)C1CCCCC1	-2.1	19.8	-0.9	-9.9	15.2
O=C(Nc1ccc(Cl)cc1)c1csc(COCCO)n1	.	0.3	.	.	2.3
O=C(Nc1ncc(Cc2cccc(C(F)(F)F)c2)s1)C1CCCO1 (centres undefined)	-5.3	-20.5	6.2	-39.6*	-3.0
NS(=O)(=O)c1ccc(-n2nncc2C23CC4CC(CC(C4)C2)C3)cc1	-2.2	-16.1	0.9	-90.8*	1.3
CN(CCc1ccccc1)C(=O)c1[nH]c(C(F)(F)F)nc1-c1ccccc1	.	-21.3	.	.	1.0
SMILES	D1 potentiator	DRD3 antagonist	D1 ag	D1 antagonist	DRD3 agonist
COC(=O)C1=C(C)N(Cc2ccccc2)C(=NCC2CC2)N[C@H]1c1ccc(Br)cc1	-7.0	.	15.4	-79.9*	.
O=C(Nc1nnc(-c2ccccc2)o1)c1nc2ccccc2s1	-12.8	7.3	164.3*	-24.7	-0.1
COc1cccc(C(C)(O)c2nc(-c3ccc(OC)c(OC)c3)cs2)c1 (centres undefined)	.	0.9	.	.	2.0
O=C1N=NC(=O)N1c1ccccc1	-2.0	21.9	2.5	13.0	16.6
Cc1noc(C)c1C(=O)Nc1sc2c(c1C(N)=O)CCCCC2	-1.8	23.4	3.8	-6.9	46.5*
Cc1ccc2c(C)c(C(=O)N3CCCCC3CO)oc2c1C (centres undefined)	-2.0	1.8	0.2	14.8	3.4
Cc1noc2ncnc(N3CCN(c4ccc(F)cc4)CC3)c12	-1.7	19.4	9.9	-5.2	1.1
Cc1cc([N+](=O)[O-])nn1CCCC(=O)Nc1ccc(Cl)cc1Cl	-6.8	-1.8	0.1	-38.5*	0.0
COc1ccc(OCc2cccc(C(=O)Nn3cc([N+](=O)[O-])cn3)c2)cc1	-2.6	-65.3*	-3.5	9.0	0.2
CCOC(=O)c1cc2c(=O)n3ccccc3nc2n(C(C)C)c1=NC(=O)C(C)(C)Oc1ccc(Cl)cc1	-0.6	.	-1.3	-39.8*	7.3
Clc1ccccc1OCCCCN1CCCCC1	-6.3	-94.8*	2.6	-18.7	-24.8
Cc1onc(-c2ccccc2Cl)c1C(=O)NCc1ccccc1F	-3.2	8.3	0.2	-25.5	4.8
C[C@@H]1CN([C@H](C)CO)C(=O)CCCn2cc(nn2)CO[C@H]1CN(C)C(=O)Nc1ccc(C(C)(C)C)cc1	.	-100.2*	.	.	-13.6
CCOC(=O)c1c(C)oc2nc(C)nc(Nc3cc(C)cc(C)c3)c12	0.2	.	0.8	0.5	-5.6
CC(=O)NC(c1cc(Cl)c2cccnc2c1O)C1CC1 (centres undefined)	3.6	.	4.5	-54.9*	.
COc1cc(-c2noc(-c3ccc(NC4CCCC4)c([N+](=O)[O-])c3)n2)cc(OC)c1OC	1.1	.	9.5	-30.3*	4.3
C[C@@H]1CN([C@H](C)CO)C(=O)c2cc(-c3ccccc3)cnc2O[C@@H]1CN(C)C(=O)C1CCOCC1	.	7.8	.	.	-7.3
COc1cc(C2C(C(=O)c3ccco3)=C(O)C(=O)N2c2cc(C)on2)cc(Br)c1O (centres undefined)	-7.8	-72.8*	2.4	14.7	-13.2
CCCc1nc2ccc(Br)cn2c1Cc1ccccc1OC	.	-19.2	.	.	77.6*
c1ccc(Cn2c(CNc3nc4ccccc4n3CCN3CCOCC3)nc3ccccc32)cc1	-2.9	-54.2*	-1.5	-0.5	-13.1
COc1ccc2c(c1)-c1c(sn(-c3ccc(OC)c(OC)c3)c1=S)C(C)(C)N2	5.8	-58.6*	-0.8	3.2	-3.3
CCN(CC)C(=O)NC1CC2CCCC(C1)N2Cc1ccccc1 (centres undefined)	0.3	-65.3*	-0.2	-7.7	-11.0
OC(Cc1ccnc2ccccc12)C(Cl)(Cl)Cl (centres undefined)	.	13.2	.	.	13.3
Cc1nnc(SCC(=O)Nc2cccc(S(=O)(=O)N(C)c3ccccc3)c2)s1	-1.5	41.2	34.3*	5.6	33.6*

Screening data from PubChem BioAssay.
